The list is a sample of the results. How many sequences the whole screen found active is unknown.
B1: il10ra_site1_normal_mot_HHH_b1_00999_000000080_0001_41_55_H_._HHH_b1_01870_0001_0000600018_0000001_0 (protein)
chain: SSSSSSSEEEVEELLEEAKEIDDPREAARVLQEATHIALRNQNPELLRLVWEVVKRLGSSSSSSS
B2: il10ra_site1_normal_mot_HHH_b2_04945_000000076_0001_1_19_H_._HHH_b2_05056_0001_0000400022_0000001_0 (protein)
chain: SSSSTDELFEEVRRIIEEAVRLYREGNPEEARRLVEEALELAEENNNFALVFALEHLLRDLSSSS
B3: il10ra_site1_normal_mot_HHH_b2_07144_000000289_0001_1_18_H_._HHH_b2_04284_0001_0000200013_0000001_1 (protein)
chain: SSSSSENHRAYELSREAAELLRQGNEEEAREVLEEVKEIAEEANNPILEFAARAIEKAVNSSSSS
B4: il10ra_site1_normal_mot_HHH_b2_01032_000000296_0001_1_18_H_._HHH_b1_04384_af2_0001_0000600026_0000001_1 (protein)
chain: SSSSSDEEEELLELSRQAFELALRGNPEEAREVLEEAERLARELGDERLLRLVEELLQALSSSSS
B5: il10ra_site1_sap_16_mot_HHH_b2_00093_af2_000000025_0001_40_54_H_._HHH_b1_03751_0001_0001000047_0000001_0_0001_af2pred_0001 (protein)
chain: SSSSSEEERFYQLLLEALRLARRLNDEEVEEELRELLEEYKQKGDPRVEERIEELLKELRSSSSS
B6: il10ra_site1_sap_29_mot_HHH_b2_02354_af2_000000157_0001_40_56_H_._ems_3hM_2942_af2_0001_0000100002_0000002_1_0001_af2pred_0001 (protein)
chain: SSSSTAEEDVRLAIAAAELALKAGDPEKARRALEIAKLIARQGNNPELEEELEELEEEINSSSSS
B7: il10ra_site1_normal_mot_HHH_b2_00479_000000091_0001_1_12_H_._HHH_b2_03388_af2_0001_0000400024_0000002_0 (protein)
chain: SSSSTEENDEVYKLIREALELMARGNPEEARKVLEEAEEILEELNNRVLLFNVRFLLRELGSSSS
B8: il10ra_site1_normal_mot_HHH_b1_05056_000000217_0001_1_20_H_._HHH_b2_04661_af2_0001_0000500034_0000002_0 (protein)
chain: SSSSDEEELEELLEKLEELAEKGDRERFLELVLRLSELIFRLGDKEALQRLWELVREFLRRSSSS
B9: il10ra_site1_normal_mot_HHH_b2_02337_000000026_0001_38_52_H_._HHH_b2_04776_0001_0000200023_0000003_0 (protein)
chain: SSSSSSEEEEEIEELLEQLERAKSDEEISEVALRLVRLIWELNNQELLQRLWEIVKRLASSSSSS
B10: il10ra_site1_normal_mot_HHH_b2_04274_000000146_0001_1_19_H_._5a9ba470ffdefe7bbe7d066b6a6aec3b_0001_af2_0001_0000200013_0000001_1_af2pred_0001 (protein)
chain: NELVKAIRLLLQRFADDPEVLRVLRRILKLSLEDPEEAVELLLELAEKLGDPEVEELAREVERRR
B11: il10ra_site1_sap_16_mot_HHH_b2_08144_af2_000000046_0001_38_52_H_._HHH_b2_08331_0001_0000200020_0000002_0_0001 (protein)
chain: SSSSNAAEYLVRQALRAARLAKENNDPELVKRALEIAERIAENANDPELKELVEEVEEELESSSS
B12: il10ra_site1_normal_mot_HHH_b1_05326_000000242_0001_1_20_H_._HHH_b2_08124_0001_0000100011_0000002_0 (protein)
chain: SSSSSSDEFLRLLRRIFRLLLRGNPEEAQELLEELEELAEELNDPAARRAVEILKEAASSSSSSS
B13: il10ra_site1_normal_mot_HHH_b1_02809_af2_000000277_0001_40_57_H_._HHH_b2_07682_0001_0000300022_0000001_0_af2pred_0001 (protein)
chain: SSSSSRDEEAVRRALRLAKWLREAGDEEAVRKYLKAAKILAKRIGDPELEELVERVEEHLSSSSS
B14: il10ra_site1_normal_mot_HHH_b2_00273_000000062_0001_23_39_H_._HHH_b2_06821_0001_0000300032_0000001_0 (protein)
chain: SSSSEIEEFIEEVEERVRELVERGDTEEALQLLWEAAKLVAENNDEEALRILMELLRLVFRSSSS
B15: il10ra_site1_normal_mot_HHH_b2_01235_000000294_0001_1_18_H_._HHH_b1_05611_0001_0000600040_0000001_0_af2pred_0001 (protein)
chain: SSSSDVTERVLELLREALKLLKDGNPEEAREVLEEAEELAEEGNDELLRHLIEFAQEEIDSSSSS
B16: il10ra_site1_sap_16_mot_HHH_b2_03220_af2_000000223_0001_23_40_H_._HHH_b1_06161_af2_0001_0000300008_0000002_0_0001 (protein)
chain: SSSSSSDEEAAELIREISKVLAEGDRERVEELLEELEKLAEELGDPAARIYVEFVKQLLSSSSSS
B17: il10ra_site1_sap_21_mot_HHH_b1_05357_000000034_0001_23_39_H_._HHH_b2_05349_0001_0000600054_0000001_0_0001_af2pred_0001 (protein)
chain: SSSSNREQRVAELLARALRAAAEGNPEEAERLLEEARELAEELNDEELERAIEILKRYVERSSSS
B18: il10ra_site1_sap_23_mot_0eddeacbb14b769e73e254714f31e2f9_0001_af2_000000127_0001_37_51_H_._HHH_b1_00538_0001_0000500024_0000001_0_0001 (protein)
chain: SSSSSEEEEKAKELIELLEELAKEGDPEEFNRVALEAVRLVLELGDAELLRELWELFKSVSSSSS
B19: il10ra_site1_normal_mot_HHH_b1_08477_000000091_0001_40_57_H_._HHH_b1_03479_0001_0000200016_0000001_0 (protein)
chain: SSSSSEEEERVRQALRFAEALYKSGNPEAAESLLRVLVQSLRRLGNEELVELVEQVLEELNSSSS
B20: il10ra_site1_normal_mot_8756ee2cf497b5429c717dfc0c0bcfd6_0001_000000186_0001_1_13_H_._HHH_b2_04770_af2_0001_0000400016_0000001_0_af2pred_0001 (protein)
chain: SSSSSSDEELKRVQELIRRAAKITDEEELREVLEEAKELAEELGNEILRVIVEFLLELMTSSSSS
B21: il10ra_site1_sap_15_mot_HHH_b2_04646_000000019_0001_1_20_H_._HHH_b1_08112_af2_0001_0000300009_0000001_0_0001 (protein)
chain: SSSSDVEEEVEELLEQAEELARRGNPEEAYKLLKEAAELASEANDPELQRLVVEVSRRVIGSSSS
B22: il10ra_site1_sap_24_mot_HHH_b1_04771_000000013_0001_40_56_H_._HHH_b2_02918_af2_0001_0000100007_0000001_0_0001 (protein)
chain: SSSSDDEERVKQAIRFARWLLENGDKEAAKRIVEAAQDIARKGGNEELVQELEELEEEIKSSSSS
B23: il10ra_site1_sap_20_mot_HHH_b1_04573_000000273_0001_43_57_H_._HHH_b2_07679_0001_0000100005_0000002_0_0001 (protein)
chain: SSSSSDENEEIYRLLREAAEALANGNPEEAREIVEQAVELAEEANSQVLLFNAEYLLRQINSSSS
B24: il10ra_site1_sap_24_mot_HHH_b1_00999_000000080_0001_41_55_H_._HHH_b1_05694_af2_0001_0000300017_0000001_0_0001_af2pred_dldesign_0_af2pred (protein)
chain: SSSSDPQRVVELIHEANRLVDEGRLDEAERLLEEALRLARAADDAELAAAVEKALAFVRSLSSSS
B25: il10ra_site1_normal_mot_HHH_b1_00999_000000080_0001_41_55_H_._HHH_b1_02815_0001_0000700030_0000002_0 (protein)
chain: SSSSDEEEERSKELLEELEELLRRGDQHRFLRLLQHIVRFAFEVSDEELLHEVWRLAREFGSSSS
B26: il10ra_site1_normal_mot_HHH_b1_05357_000000034_0001_23_39_H_._HHH_b2_00878_af2_0001_0000100001_0000001_0_af2pred_0001 (protein)
chain: SSSSSSDLEEEVEKLLEEAEKIEDQLRLAYVLTRAYAVANRLNDPELRELIREVAKKLSSSSSSS
B27: il10ra_site1_normal_mot_0cd074c2d6d3de76f1399c5a775575d2_0001_1_af2_000000000_0001_16_30_H_._a6da520ff4a02840130205282d0b8d49_0001_0001_0000200007_0000001_0_af2 … (protein)
chain: SREQAILYAAIVASGGDEDRIEHLLEIYYEFTGDPAVKEVLERLRAAKAAGIPAEELLKQLEAEN
B28: il10ra_site1_sap_20_mot_HHH_b1_01886_000000262_0001_1_18_H_._HHH_b1_05552_af2_0001_0000500031_0000001_0_0001_af2pred_dldesign_0_af2pred (protein)
chain: SSSSSDLAAVLAEAEALFARSKTVSPEEKEVILQRIVDLALKHENLEVAKLANELLKELSSSSSS
B29: il10ra_site1_sap_25_mot_2c1a291787c6f40772924d4e9068d803_0001_af2_000000187_0001_34_48_H_._HHH_b2_07308_af2_0001_0000400007_0000002_0_0001_af2pred_0001 (protein)
chain: SSSSSTREEVIKRVIELLREARRIEDPEEREEVLEEAHRLAEEGNNELLKFIVESLERKLSSSSS
B30: il10ra_site1_sap_16_mot_HHH_b2_06643_000000103_0001_1_18_H_._HHH_b2_07694_0001_0000100008_0000001_0_0001_af2pred_0001 (protein)
chain: SSSSSSEEEELAELALRLLVEALQHGDPELREEIKELIEEAEKVGDERVVRLLRAALRALSSSSS
B31: il10ra_site1_normal_mot_8756ee2cf497b5429c717dfc0c0bcfd6_0001_000000186_0001_1_13_H_._HHH_b2_05079_af2_0001_0000100002_0000002_1_af2pred_dldesign_0_af2pred (protein)
chain: SSSSSSELEELKNLIKEIAELLYEGKPEEARELLEKAEELAKKLGNKTALATLDYLRRQIESSSS
B32: il10ra_site1_sap_25_mot_HHH_b2_05323_000000159_0001_1_18_H_._HHH_b1_08298_af2_0001_0000500034_0000001_0_0001 (protein)
chain: SSSSDEELQEAFELLREAVEALLDGNPEEAEKLLEEARKLAEEAGNRLLRWQIEWLLEKVRSSSS
B33: il10ra_site1_normal_mot_HHH_b2_00441_000000147_0001_1_18_H_._HHH_b1_04947_af2_0001_0000200007_0000001_0_af2pred_0001 (protein)
chain: SSSSDEYLKKAIRALFRAIKRAIELGDEEVVRLALKDLRFLAREHNDEEAEELLKELEELLSSSS
B34: il10ra_site1_normal_mot_HHH_b2_00984_000000042_0001_1_20_H_._HHH_b2_07534_0001_0000600066_0000001_1 (protein)
chain: SSSSDEEEKRLEELLEEVRELLERGDPERAARLAQELLRHIFRASDEEALQELWELIKREASSSS
B35: il10ra_site1_normal_mot_HHH_b2_03328_af2_000000127_0001_1_19_H_._HHH_b1_03894_0001_0000100001_0000001_0 (protein)
chain: SSSSSSNELYELSREALELFANGNPEEAQRVVEEAIELAEELGNRVILFTLRHLLRVISSSSSSS
B36: il10ra_site1_normal_mot_HHH_b1_08477_000000091_0001_40_57_H_._HHH_b2_05084_0001_0000800035_0000001_0 (protein)
chain: SSSSDIAEETARFLLEMAERLIEQGNPEYARQALRFALRLARDAGNPELEEEIQKLLEELGSSSS
B37: il10ra_site1_normal_mot_HHH_b2_06857_af2_000000179_0001_42_54_H_._HHH_b2_07752_af2_0001_0000500038_0000002_0 (protein)
chain: SSSSNELHEELYELIRKAAELARNGNPEEAEKVLEEARKIAEELNNELAEFQIRFLERLLSSSSS

What follows are binders tested against il10ra, Q13651 (assay: yeast display titration).
Chain of il10ra, Q13651 (Q13651 whole entry): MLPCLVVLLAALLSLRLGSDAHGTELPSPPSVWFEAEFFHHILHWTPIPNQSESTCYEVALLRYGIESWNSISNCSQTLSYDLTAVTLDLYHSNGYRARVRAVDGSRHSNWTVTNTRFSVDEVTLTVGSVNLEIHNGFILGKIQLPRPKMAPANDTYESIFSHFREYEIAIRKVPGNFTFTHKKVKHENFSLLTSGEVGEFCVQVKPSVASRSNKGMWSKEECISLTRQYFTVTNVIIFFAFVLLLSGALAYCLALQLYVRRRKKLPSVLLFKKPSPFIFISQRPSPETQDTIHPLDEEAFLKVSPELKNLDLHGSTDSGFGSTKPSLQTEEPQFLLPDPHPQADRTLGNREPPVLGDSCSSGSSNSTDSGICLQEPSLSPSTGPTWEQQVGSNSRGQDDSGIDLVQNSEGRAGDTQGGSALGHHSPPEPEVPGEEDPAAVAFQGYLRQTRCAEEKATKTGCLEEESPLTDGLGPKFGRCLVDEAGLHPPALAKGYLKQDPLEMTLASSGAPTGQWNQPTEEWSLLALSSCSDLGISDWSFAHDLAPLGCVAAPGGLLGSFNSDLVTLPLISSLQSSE

Apparent Kd, inactive:
B1 no binding seen
B2 no binding seen
B3 no binding seen
B4 no binding seen
B5 no binding seen
B6 > 1.5 µM
B7 no binding seen
B8 no binding seen
B9 no binding seen
B10 no binding seen
B11 no binding seen
B12 no binding seen
B13 no binding seen
B14 no binding seen
B15 no binding seen
B16 no binding seen
B17 no binding seen
B18 no binding seen
B19 no binding seen
B20 no binding seen
B21 no binding seen
B22 no binding seen
B23 no binding seen
B24 no binding seen
B25 no binding seen
B26 no binding seen
B27 no binding seen
B28 no binding seen
B29 no binding seen
B30 no binding seen
B31 no binding seen
B32 no binding seen
B33 no binding seen
B34 no binding seen
B35 no binding seen
B36 no binding seen
B37 no binding seen
